Here are results for 40 molecules from PubChem BioAssay (Tox21).

Active and inactive are the calls of the source. Calls follow the shape of the full dose curve.
% is scaled to controls: 0 for no effect and ±100 for the full control effect.

Chain of Acetylcholinesterase (Homo sapiens) (P22303 whole entry, looked up): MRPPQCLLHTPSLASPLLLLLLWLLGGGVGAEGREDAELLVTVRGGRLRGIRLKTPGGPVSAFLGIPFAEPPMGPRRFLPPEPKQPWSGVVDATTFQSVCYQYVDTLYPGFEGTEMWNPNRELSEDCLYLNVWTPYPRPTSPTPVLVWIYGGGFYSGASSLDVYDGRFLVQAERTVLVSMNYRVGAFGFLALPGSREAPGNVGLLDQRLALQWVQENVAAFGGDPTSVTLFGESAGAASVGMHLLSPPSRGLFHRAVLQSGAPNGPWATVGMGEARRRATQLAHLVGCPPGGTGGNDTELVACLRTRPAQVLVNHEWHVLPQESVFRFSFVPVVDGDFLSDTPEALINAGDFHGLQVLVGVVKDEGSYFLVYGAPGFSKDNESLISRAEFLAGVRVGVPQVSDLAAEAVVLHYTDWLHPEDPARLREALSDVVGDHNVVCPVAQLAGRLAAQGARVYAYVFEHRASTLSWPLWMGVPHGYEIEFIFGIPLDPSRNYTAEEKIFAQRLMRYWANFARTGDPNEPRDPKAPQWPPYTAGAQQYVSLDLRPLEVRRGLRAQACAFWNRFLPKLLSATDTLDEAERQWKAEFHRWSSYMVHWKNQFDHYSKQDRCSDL

In this experiment the target is Acetylcholinesterase (Homo sapiens) (UniProt P22303). The experiment is described as follows: Acetylcholinesterase (AChE) small molecule antagonists: enzyme-based qHTS assay with human liver microsomes (AID 1347399). Also: nearly all actives have a fitted effect of over 60% in size. As to conditions: Potency: qHTS inhibition; outcome: qHTS inhibition; series mostly up to 115 µM; activity change, negative = inhibition: at the top concentration. An outline of the steps:
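Recombinant human AChE (50 mU/mL in the enzyme mix) and human liver microsomes (0.25 mg/mL final) were preincubated with compound and NADPH (0.25 mg/mL final) for 30 min at 37 C. Acetylthiocholine/DTNB was then added; thiocholine was read colorimetrically after 10 min at room temperature.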
A general note: In qHTS, concentration-response curves come from the screen itself.
With `Cc1ccccc1CCO`, the “activity change, negative = inhibition” value was -1.22% (inactive).
For `O=C(O)COc1nn(Cc2ccccc2)c2ccccc12`, the “activity change, negative = inhibition” value was 0.31% [at 53 µM] (inactive).
`CCCCCCCCCCCC`: the “activity change, negative = inhibition” value is -2.24% (inactive).
Take `C=CC(=O)OCCOC(=O)C=C`: the “activity change, negative = inhibition” value is -1.35% (inactive).
`CC(C)Oc1ccc2c(=O)c(-c3ccccc3)coc2c1`: the Potency entry is “inactive”.
Consider `Fc1ccc(C(c2ccc(F)cc2)N2CCNCC2)cc1`, for which the “activity change, negative = inhibition” value is -1.47% [at 53 µM] (inactive).
Regarding `CCCCOCCOCCOCCCC`, the “activity change, negative = inhibition” value was 2.1% (inactive).
For the molecule `C=Cc1ccncc1`, the “activity change, negative = inhibition” value was -0.0841% (inactive).
In the case of `O=c1[nH]c2ccccc2n1CCCN1CCN(C(c2ccccc2)c2ccccc2)CC1`, the “activity change, negative = inhibition” value is 0.295% [at 53 µM] (inactive).
Consider `O=S(O)O`, for which the activity change, negative = inhibition is -0.486% [at 23.6 µM] (inactive).
For `O=C(c1ccc(O)c(O)c1)c1ccc(O)cc1O`, the “activity change, negative = inhibition” value was 3.92% (inactive).
As for `C=CCSSCCC`, the “activity change, negative = inhibition” value was 3.01% (inactive).
Consider `Clc1ccc2c(c1)Nc1ccccc1S2`, for which the “activity change, negative = inhibition” value is 0.666% [at 53 µM] (inactive).
Regarding `Oc1ccc2cc(SSc3ccc4cc(O)ccc4c3)ccc2c1`, the Potency entry is “inactive”.
As for `CC(C)=CCC1C(=O)N(c2ccccc2)N(c2ccccc2)C1=O`, the “activity change, negative = inhibition” value was 0.743% [at 53 µM] (inactive).
Turning to `C=C(C)[C@@H]1CC=C(C)C(=O)C1`, the “activity change, negative = inhibition” value was -3.2% (inactive).
Take `NCCOCCN`: the “activity change, negative = inhibition” value was 2.52% (inactive).
Consider `CC(=O)C(C)C`, for which the Potency result is “inactive”.
Turning to `C[Si](C)(C)O[Si](O)(O)O`, the “activity change, negative = inhibition” value was 2.22% (inactive).
In the case of `Cc1nnc(C(=O)NC(C)(C)c2nc(C(=O)NCc3ccc(F)cc3)c(O)c(=O)n2C)o1`, the “activity change, negative = inhibition” value is 2.69% [at 53 µM] (inactive).
Turning to `CCC(N)(CO)CO`, the “activity change, negative = inhibition” value was -0.266% (inactive).
Take `CCC(C)(C)C(=O)O[C@H]1C[C@@H](C)C=C2C=C[C@H](C)[C@H](CC[C@@H]3C[C@@H](O)CC(=O)O3)[C@H]21`: the Potency result is “inactive”.
As to `Cc1cccc(Oc2ccccc2)c1`, the “activity change, negative = inhibition” value is 0.226% (inactive).
Take `C=CC(=O)OCCC(=O)O`: the Potency result is “inactive”.
As for `O=C(Nc1ccc(C(=O)O)c(O)c1)c1ccccc1`, the “activity change, negative = inhibition” value was 16% [at 53 µM] (inactive).
Regarding `Cc1cc2c(OCC(CNC(C)(C)C)OC(=O)c3ccccc3)cccc2[nH]1` (stereo not given), the “activity change, negative = inhibition” value was -0.735% [at 53 µM] (inactive).
Take `O=C(NO)C1(NS(=O)(=O)c2ccc(Oc3ccc(F)cc3)cc2)CCOCC1`: the “activity change, negative = inhibition” value is -1.6% (inactive).
For the molecule `CC(C)(c1ccccc1)c1ccccc1`, the “activity change, negative = inhibition” value is 0.748% (inactive).
As to `CC(=O)CC(=O)Nc1ccccc1C`, the Potency result is “inactive”.
On to `Cc1cc(O)c2c(c1)C(=O)c1cc(O)cc(O)c1C2=O`, for which the Potency result is “inactive”.
As for `CN1Cc2cc(C(=O)N3CCC(C4CCNCC4)CC3)ccc2NC(CC(=O)O)C1=O` (stereo not given), the “activity change, negative = inhibition” value was 0.336% [at 53 µM] (inactive).
`CCCCOC(=O)C(=O)OCCCC`: the “activity change, negative = inhibition” value is 0% (inactive).
`CC/C=C(\C)C=O`: the “activity change, negative = inhibition” value is -0.0875% (inactive).
Consider `O=[N+]([O-])c1ccccc1C(F)(F)F`, for which the Potency result is “inactive”.
As for `CN1CCC(=C2c3ccccc3CCc3cccnc32)CC1`, the “activity change, negative = inhibition” value was -0.841% [at 53 µM] (inactive).
In the case of `CC1CC(OC(=O)c2ccccc2O)CC(C)(C)C1` (stereo not given), the Potency result is “inactive”.
Regarding `COc1nc(C)nc(NC(=O)NS(=O)(=O)c2ccccc2OCCCl)n1`, the “activity change, negative = inhibition” value was 1.39% (inactive).
`NS(=O)(=O)c1cc2c(cc1Cl)NCNS2(=O)=O`: the Potency result is “inactive”.
Consider `C/C(=C1\CCOC(=O)S1)N(C=O)Cc1cnc(C)nc1N`, for which the “activity change, negative = inhibition” value is 0.336% [at 53 µM] (inactive).
As to `CCCCCCCCCCCO`, the Potency entry was “inactive”.
